Source: PubChem (Columbia University Molecular Screening Center)
A selection: hits, their analogues and other compounds. The true share with any hit is near 1.2%.
VCAM1 TNFa inh – reduces TNF alpha induced VCAM1 expression in HUVEC. inhibition, % at 2 µM. 95,000 tested, 0.48% active. HUVEC TNFa-induced VCAM-1 immunofluorescence, high-content imaging. AID 802;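 active means inhibition above the batch mean plus 3 SD, with images confirmed as a hit by eye, cut at about 37% in these data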;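 further: 0% = TNF-stimulated DMSO wells and 100% = unstimulated control wells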
HUVEC tox TNFa – toxic to HUVEC cells under TNF alpha stimulation; 93,000 tested, 0.17% active; HUVEC TNFalpha-stimulated, Hoechst cell count, imaging; cell count reduction, % at 2 µM; AID 848;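 active means cell count reduction exceeding the screen mean by over 5 SD, scaled to untreated wells per plate, cut at about 78% in these data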;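 further: cells counted after 24 h of TNF alpha exposure following the 1 h pretreatment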
E-sel TNF inh – blocks E-selectin expression induced by TNF alpha; HUVEC TNFa-induced E-selectin immunofluorescence, high content; inhibition, % at 2 µM; AID 1246; 120,000 tested, 0.71% active;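 active means inhibition above the batch mean plus 3 SD, and confirmed as a hit on visual image review, cut at about 43% in these data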;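 further: 0% = TNF-stimulated DMSO wells and 100% = unstimulated control wells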
cytoskel mod – cytoskeleton assembly modification; HUVEC TNFa F-actin phalloidin imaging, high content; inhibition, % at 2 µM; 91,000 tested, 0.18% active; AID 836;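 active means inhibition above the batch mean plus 3 SD and confirmed as a hit by visual image inspection, cut at about 30% in these data, passing the limit was not always enough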
* = called active by the depositor; x = no result given.

SMILES	VCAM1 TNFa inh	HUVEC tox TNFa	E-sel TNF inh	cytoskel mod
Cc1cccnc1Nc1nc(-c2ccc(O)cc2O)cs1	x	x	2	x
CCCCN(C(=O)c1cc(OC)c(OC)c(OC)c1)C1=CC2CCC(C1)N2C (configuration not stated)	4	-10	98*	2
COc1ccc(Br)cc1/C=C\C(=O)NCc1cccnc1	x	x	5	x
CCN(c1ccc(NC(=O)COC(=O)CCc2cc(OC)c(OC)c(OC)c2)cc1)C(C)C	x	x	-10	x
O=C(CS(=O)c1ccc(C(F)(F)F)cc1[N+](=O)[O-])Oc1ccc(Cl)cc1 (configuration not stated)	72*	13	33	27
Cc1nc(NC(=O)c2ccc(Cl)cc2)sc1-c1csc(Nc2cccc(F)c2)n1	-29	-38	3	1
COc1cc(C(=O)N2CCN(c3cccc(C)c3C)CC2)cc(OC)c1OC	-9	34	x	5
COc1ccc(N2C(=O)CC(Nc3ccc(C)cc3)C2=O)cc1 (configuration not stated)	4	-3	25	-6
CN(C)c1ccc([C@@H]2[C@@H]([N+](=O)[O-])[C@H]3C=Cc4ccccc4N3[C@H]2C(=O)c2ccc(Cl)cc2)cc1	x	x	-17	x
CC1=Nc2ccccc2/C1=C/c1c(N)n2c(S(=O)(=O)C(C)C)nsc2nc1=O	x	x	-16	x
COc1ccc(-c2nc(C#N)c(N3CCCCCC3)o2)cc1OC	-44	-53	x	-30
CCOC(=O)/C=C/C(=O)OCC(=O)Nc1ccc(Cl)cc1Cl	x	x	-2	x
CSc1nc(Cl)cc(Nc2ccc(O)cc2)n1	x	x	-20	x
CCN1C/C(=C/c2ccc(OC)c(O)c2)C(=O)/C(=C/c2ccc(OC)c(O)c2)C1	x	x	60*	x
Cc1ccc2[nH]c3c(c2c1)CN(C(=O)CN1CCN(c2ccccc2F)CC1)CC3	12	-3	-4	-14
CN(C)c1ccc(/C=C(\C#N)C(=O)Nc2nc3c(s2)CCN(Cc2ccccc2)C3)cc1	13	6	18	11
Cc1ccccc1NC(=O)COC(=O)CN1C(=O)NC(C)(C)C1=O	-4	-10	-2	-2
CCCCS(=O)(=O)Nc1ccc(C)cn1	x	x	11	x
COc1ccc(CC(=O)OCc2cc3ccc(C)cc3[nH]c2=O)cc1	93*	71	x	-28
COc1cc(-c2nnc(COc3ccc4ccccc4c3)o2)cc(OC)c1OC	-1	-24	100*	5
O=C(NCC1CCCN(C(=O)NCc2ccccc2)C1)c1ccc2c(c1)OCO2 (configuration not stated)	x	x	-38	x
CC(C)CCOC(=O)C1C(c2ccccc2)C(C(=O)O)C1c1ccccc1 (configuration not stated)	-6	3	-13	x
NC(=O)c1cc(N2C(=O)C=CC2=O)ccc1Cl	1	0	51*	2
O=C(O)CCC(NC(=O)OCc1ccccc1)C(=O)O (configuration not stated)	-4	-7	3	-8
Cc1nn(Cc2ccccc2)c(Cl)c1/C=C/C(=O)OCC(=O)N1CCCC1=O	x	x	-63	x
SMILES	VCAM1 TNFa inh	HUVEC tox TNFa	E-sel TNF inh	cytoskel mod
N#C/C(=C\c1cc(Cl)cc(Cl)c1O)C(=O)NC1CCCCC1	23	22	100*	16
COC(=O)c1cc2nc(-c3ccc(OC)cc3)cc(C(F)(F)F)n2n1	16	-30	16	-4
CSc1ccc(-c2cc(=O)c3ccccc3o2)cc1	24	-20	18	-3
CCOC(=O)c1nnc(-c2ccc(C)cc2)nc1Oc1ccccc1Cl	3	-16	28	10
COc1ccc(Br)cc1CN(C)CC(=O)Nc1cc(Cl)ccc1Cl	x	x	89*	x
CC(C)(C)NS(=O)(=O)c1ccc(Oc2ncc(C(F)(F)F)cc2Cl)cc1	-2	-14	23	61*
COc1cc(-c2noc(CCCC(=O)NC3CCCCC3)n2)cc(OC)c1OC	-10	-2	-12	x
CCCCOc1ccc(-c2nnn(C(C)C(=O)OCC)n2)cc1 (configuration not stated)	14	-9	66*	-98
Cc1ccc(-n2nnc3c(SCC(=O)N4CCN(c5ccccc5)CC4)ncnc32)cc1	92*	-11	7	3
O=S(=O)(C/C(=C/CO)S(=O)(=O)c1ccccc1)c1ccccc1	86*	30	100*	-2
O=C(/C=C/c1ccccc1)NC(=S)Nc1ccccc1C(=O)NC1CCCCC1	2	-3	-14	x
Cc1nc2nc(SCC(=O)O)nn2c(C)c1Cc1ccccc1Cl	x	x	10	x
N/C(Cc1cccs1)=N\OC(=O)COc1ccccc1Cl	-16	-9	-5	4
COc1ccc(-c2n[nH]c(C)c2-c2ccc(Cl)cc2)c(O)c1	-2	-19	-22	5
Cc1ccc(NC(=O)C2CCCN(S(=O)(=O)c3c(C)noc3C)C2)nc1 (configuration not stated)	-16	-3	65*	33
CCOC(=O)C1=C(C)Nc2ccccc2N=C1NC(=O)Cc1ccc(OC)cc1	x	x	12	x
O=C(Nc1cc2ccccc2oc1=O)c1ccccc1	x	x	72*	x
Cc1cccnc1Nc1nc(-c2ccccn2)cs1	94*	73	19	-4
Cc1ccc(-c2nnc3ccc(SCC(=O)Nc4cc(C)on4)nn23)cc1	5	24	-12	66*
CSc1nc(-c2ccccc2)nn1C(=O)c1ccc(Cl)cc1	14	-6	-9	2
O=c1[nH]c2ccccc2n1Cc1ccccc1	6	-34	7	1
CCOC(=O)c1ccc(-n2c(=S)sc3c(=O)[nH]c(C)nc32)cc1	87*	-8	-16	12
CC(C)CN(C(=O)COC(=O)CCc1c[nH]c2ccccc12)C1CCS(=O)(=O)C1 (configuration not stated)	29	71	-22	39*
O=C(CCN(NC(=O)c1ccccc1)C1=NS(=O)(=O)c2ccccc21)NC1CCCCC1	x	x	-12	x
COc1ccc(/C=C2\CCc3ccccc3C2=O)cc1OC	18	-16	23	1
SMILES	VCAM1 TNFa inh	HUVEC tox TNFa	E-sel TNF inh	cytoskel mod
O=C(CSc1nnnn1-c1ccc(Cl)cc1)N1CCc2ccccc2C1	22	-22	x	-30
CCOC(=O)/C(C#N)=C1/C=Cc2ccccc2N1CC	x	x	53*	x
O=C(NC1CCCC1)c1ccc(CS(=O)(=O)c2ccc(Br)cc2)o1	0	-6	x	-2
O=C(c1ccc(S(=O)(=O)N2CCc3ccccc3C2)cc1)N1CCCCC1	x	x	18	x
COc1cccc(C(C(=O)NC(C)(C)C)N(C(=O)CCC(=O)Nc2cc(C)on2)C2CC2)c1OC (configuration not stated)	-4	4	67*	-25
COc1ccc(-c2n[nH]c(C(F)(F)F)c2-c2cc3ccccc3o2)c(O)c1	-26	18	43*	x
CN(C)c1ccnc(NCc2ccccc2)c1C#N	-20	-1	-30	8
COc1ccc(CN(C(=S)Nc2ccccc2)C2CC(=O)N(c3ccc(Cl)cc3)C2=O)cc1 (configuration not stated)	8	-11	-3	0
O=S(=O)(c1cccs1)N1CCN(CC(O)COc2cccc(Br)c2)CC1 (configuration not stated)	94*	55	-8	-13
O=C(N/N=C/c1ccc([N+](=O)[O-])s1)c1cccnc1	x	x	72*	x
COCCCNCCCCOc1ccc(OCc2ccccc2)cc1	x	x	66*	x
CC(=O)c1cccc(NC(=O)c2cc(-c3ccc(F)cc3)on2)c1	71*	73	x	-7
